Experimental data published in PubChem BioAssay.
Values joined by “and” are separate entries in the source; they are usually repeats but may differ in a detail not shown here. Equal values may be shown once. Active and inactive are the calls of the source. Unless noted, the rule behind the calls is not given here.

Experiments:
[1] = HepG2 liver cancer cell viability effects, profiling panel, resazurin fluorescence, 24 h, PK04 Diversity Set (AID 1172); details: higher = more signal; note: test concentration not given here
[2] = basal S. cerevisiae growth modulation, no modifier, primary screen, OD600, strain BY4716, 24 h, basal condition (AID 1173); details: OD600, 24 h, higher = more signal, called active from +8 up or from −8 down
[3] = MM1S myeloma cell viability, profiling panel, resazurin fluorescence, basal, 24 h, PK04 Diversity Set (AID 1174); details: higher = more signal, called active from +8 up or from −8 down;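 note: MM1S multiple myeloma cell line; test concentration not given here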
[4] = target: Dihydroorotate dehydrogenase (quinone), mitochondrial (Plasmodium falciparum (isolate 3D7)) (UniProt Q08210); test: PfDHODH enzyme inhibitors, primary screen, biochemical, C-terminal His tag, absorbance 600 nm (AID 1175); details: DCIP absorbance 600 nm, higher = more signal, called active from +8 up or from −8 down;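 note: recombinant parasite enzyme with a five histidine tag at its C terminus; test concentration not given here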
Sequence of Dihydroorotate dehydrogenase (quinone), mitochondrial (Plasmodium falciparum (isolate 3D7)) (Q08210 whole entry, looked up): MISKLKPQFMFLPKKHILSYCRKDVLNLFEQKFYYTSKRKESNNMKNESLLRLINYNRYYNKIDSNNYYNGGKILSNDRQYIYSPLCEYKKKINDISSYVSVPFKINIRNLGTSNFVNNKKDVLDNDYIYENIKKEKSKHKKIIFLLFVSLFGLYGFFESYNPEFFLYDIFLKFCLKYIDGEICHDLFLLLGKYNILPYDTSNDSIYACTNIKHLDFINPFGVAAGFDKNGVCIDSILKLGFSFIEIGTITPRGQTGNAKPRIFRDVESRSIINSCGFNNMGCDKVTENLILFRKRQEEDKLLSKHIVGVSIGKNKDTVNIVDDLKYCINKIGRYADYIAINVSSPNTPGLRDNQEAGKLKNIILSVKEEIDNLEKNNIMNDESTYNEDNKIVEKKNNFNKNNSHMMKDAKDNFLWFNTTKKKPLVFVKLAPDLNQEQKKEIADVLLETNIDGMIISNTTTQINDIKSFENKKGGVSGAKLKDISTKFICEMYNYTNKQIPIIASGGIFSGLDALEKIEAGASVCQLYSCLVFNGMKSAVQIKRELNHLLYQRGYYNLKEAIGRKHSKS

[5] = P. aeruginosa biofilm formation inhibitors, primary screen, strain PAO1, LB-PBS medium, absorbance 600 nm (AID 1176); note: test concentration not given here; details: P. aeruginosa PAO1 growth/biofilm, A600, 12 h; higher = more signal
[6] = S. cerevisiae RM11-1a growth modifiers, primary screen, strain RM11-1a, OD600, basal, 24 h (AID 1177); details: OD600, 24 h, higher = more signal, called active from +8 up or from −8 down;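 note: cultures grown under basal conditions with no added stressor; test concentration not given here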
[7] = E. coli acrAB mutant growth effects, primary screen, E. coli filamentation inducers, strain DRC39, OD650, 24 h (AID 1178); details: higher = more signal, called active from +8 up or from −8 down;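 note: growth measured as culture turbidity by optical density at 650 nm; test concentration not given here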
[8] = E. coli acrAB mutant growth effects, primary screen, E. coli filamentation inducers, strain DRC39, OD650, 48 h (AID 1179);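 note: screen aims at cell division blockers that make cells filament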; details: E. coli DRC39 delta-acrAB growth, higher = more signal, called active from +8 up or from −8 down
[9] = RPMI8226 myeloma cell viability, profiling panel, resazurin fluorescence, basal, 24 h, PK04 Diversity Set (AID 1180); details: higher = more signal;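 note: RPMI8826 multiple myeloma cell line at 5000 cells per well; test concentration not given here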
[10] = target: E3 ubiquitin-protein ligase XIAP (Homo sapiens) (UniProt P98170); test: XIAP binders, primary screen, biophysical, small-molecule microarray, fluorescence 635 nm (AID 1181); details: small-molecule microarray binding, higher = more signal;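 note: score merges 667 nm emission and signal to noise over triplicate slides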
Sequence of E3 ubiquitin-protein ligase XIAP (Homo sapiens) (P98170 whole entry, looked up): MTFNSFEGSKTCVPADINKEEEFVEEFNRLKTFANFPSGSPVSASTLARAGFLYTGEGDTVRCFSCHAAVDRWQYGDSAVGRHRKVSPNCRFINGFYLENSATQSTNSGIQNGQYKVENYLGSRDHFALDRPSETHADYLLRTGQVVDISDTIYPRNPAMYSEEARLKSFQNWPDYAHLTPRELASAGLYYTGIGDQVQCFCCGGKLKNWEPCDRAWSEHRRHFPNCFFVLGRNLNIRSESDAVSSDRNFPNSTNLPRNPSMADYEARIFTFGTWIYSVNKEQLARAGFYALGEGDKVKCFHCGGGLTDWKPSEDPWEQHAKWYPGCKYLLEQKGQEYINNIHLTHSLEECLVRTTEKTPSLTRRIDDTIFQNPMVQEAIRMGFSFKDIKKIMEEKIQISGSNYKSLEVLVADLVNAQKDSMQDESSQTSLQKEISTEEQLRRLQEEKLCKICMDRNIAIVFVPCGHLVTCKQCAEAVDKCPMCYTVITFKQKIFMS

| Compound | z-score [1] | z-score [2] | z-score [3] | composite z-score [4] | z-score [5] | z-score [6] | z-score [7] | z-score [8] | z-score [9] | composite z-score [10] |
| --- | --- | --- | --- | --- | --- | --- | --- | --- | --- | --- |
| CC(C)=NOCc1ccc(-c2cn([C@@H]3COC[C@H]3O)nn2)cc1 | -0.203 | 0.313 (inactive) | 0.0429 (inactive) | -0.478 (inactive) | -0.0691 (inactive) | -0.0292 (inactive) | 0.114 (inactive) | -0.0038 (inactive) | 0.106 | 0.0049 |
| C=C[C@H](OC)[C@@H](O)c1ccc(O)c(F)c1 | -0.463 and 0.413 | -2.28 (inactive) and -3.3 (inactive) | -0.74 (inactive) and 0.169 (inactive) | -0.697 (inactive) and -0.991 (inactive) | 0.614 (inactive) and 0.45 (inactive) | -0.684 (inactive) and -0.0772 (inactive) | 0.136 (inactive) and 1.2 (inactive) | 0.0056 (inactive) and 1 (inactive) | -0.792 and 0.496 | -0.283 and -0.107 |
| C=C[C@@H](OC)[C@H](O)c1ccc(OC)c(O)c1 | -0.246 and 0.49 | -1.28 (inactive) and -1.67 (inactive) | -0.72 (inactive) and 0.989 (inactive) | 0.229 (inactive) and -0.344 (inactive) | 0.152 (inactive) | 0.119 (inactive) and -1.5 (inactive) | -0.0985 (inactive) and 1.78 (inactive) | -0.489 (inactive) and 1.38 (inactive) | -1.04 and 0.51 | -0.319 and -0.148 |
| C=C[C@H](C)[C@@H](O)c1ccc(OCCO)cc1 | 0.0272 and -0.227 | -1.41 (inactive) and -2.08 (inactive) | -0.246 (inactive) and -0.5 (inactive) | 0.14 (inactive) and -0.263 (inactive) | 0.684 (inactive) and 0.486 (inactive) | -0.371 (inactive) and 0.526 (inactive) | -0.748 (inactive) and 0.371 (inactive) | -0.902 (inactive) and 0.418 (inactive) | 0.0577 and -0.603 | 0.074 and 0.18 |
| C=C[C@@H](OC)[C@H](O)c1ccc(OCCO)cc1 | 0.242 and 0.884 | -5.46 (inactive) and -6.32 (inactive) | -0.154 (inactive) and 0.883 (inactive) | 0.358 (inactive) and -0.456 (inactive) | 0.519 (inactive) and 1.64 (inactive) | 0.526 (inactive) and -2.73 (inactive) | 0.0235 (inactive) and 1.08 (inactive) | 0.121 (inactive) and 1.48 (inactive) | -0.121 and 1.36 | -0.19 and -0.102 |
| CCOC(=O)[C@H](CC(C)C)NC(=O)CCC1CC(OC(=O)NCc2cccc3ccccc23)CC2(CCCC(COC(=O)NCc3ccccc3)O2)O1 (stereo not given in full) | 0.928 | -1.76 (inactive) | 1.06 (inactive) | -0.621 (inactive) | -0.0326 (inactive) | -0.527 (inactive) | -0.482 (inactive) | -0.102 (inactive) | 0.588 | -0.125 |
| COC(=O)C1=C(C)N(Cc2ccccc2)[C@]23O[C@](C(=O)OC)(C(=O)N2[C@@H]1c1ccccc1)[C@H]1C(=O)N(c2ccccc2)C(=O)[C@H]13 | 0.652 and 1.12 | -1.07 (inactive) and -1.3 (inactive) | 0.965 (inactive) and -0.165 (inactive) | -0.047 (inactive) and -0.335 (inactive) | -0.2 (inactive) | -0.215 (inactive) and 0.133 (inactive) | -0.308 (inactive) and 0.166 (inactive) | -0.306 (inactive) and 0.155 (inactive) | 0.709 and 0.102 | -0.0346 and -0.316 |
| COC(=O)C1=C(C)N(Cc2ccccc2)C2=C3C(=O)N(c4ccccc4)C(=O)[C@@H]3[C@@](O)(C(=O)OC)C(=O)N2[C@@H]1c1ccccc1 | 0.941 and 0.879 | -1.31 (inactive) and -2.61 (inactive) | 0.463 (inactive) and 1.02 (inactive) | -0.0764 (inactive) and -0.563 (inactive) | -0.847 (inactive) | -0.305 (inactive) and -1.62 (inactive) | 0.284 (inactive) and 1.07 (inactive) | -0.23 (inactive) and 1.2 (inactive) | 0.698 and 0.334 | 0.122 and 0.0178 |
| C#CCN1C(/C=C/c2ccccc2)C(=O)OC[C@H]1c1ccccc1 (stereo not given in full) | 0.0256 and 1.82 | -5.79 (inactive) and -4.84 (inactive) | 0.911 (inactive) and 0.42 (inactive) | -3.42 (inactive) and -0.43 (inactive) | -0.73 (inactive) | -2.77 (inactive) and -0.151 (inactive) | 2.04 (inactive) and 0.715 (inactive) | 0.639 (inactive) and -0.294 (inactive) | 0.681 and 1.36 | 0.0727 and -0.0871 |
| CC(C)[Si]1(C(C)C)OCc2cc(C3CC3)nc(CCc3ccccc3)c21 | 0.983 and 1.3 | 1.04 (inactive) and 0.427 (inactive) | 0.905 (inactive) and 0.656 (inactive) | -0.092 (inactive) and -0.377 (inactive) | 0.338 (inactive) and 0.35 (inactive) | 0.534 (inactive) and 0.156 (inactive) | 0.428 (inactive) and -0.615 (inactive) | 0.26 (inactive) and -0.173 (inactive) | 0.635 and 0.355 | 0.321 and -0.305 |
| CC(C)=NOC[C@@H](O)COCc1ccco1 | -0.907 | 0.14 (inactive) | -1.09 (inactive) | 0.102 (inactive) | -0.324 (inactive) | 0.534 (inactive) | 0.745 (inactive) | 0.41 (inactive) | -1.11 | 0.0576 |
| CCN1C(=O)[C@H]2[C@H]3[C@H](O)[C@H](O)CC(=NOC[C@@H](O)COCc4ccco4)[C@@H]3CC[C@H]2C1=O | -0.113 and -1.03 | 1.31 (inactive) and 0.252 (inactive) | -0.413 (inactive) and -0.696 (inactive) | 0.489 (inactive) and 0.529 (inactive) | -0.601 (inactive) and -0.385 (inactive) | 0.567 (inactive) and 0.24 (inactive) | -0.357 (inactive) and -1.05 (inactive) | -0.463 (inactive) and -0.657 (inactive) | -0.575 and -0.287 | -0.0666 and -0.121 |
| CC(CO)N1C(=O)[C@@H]2C3C(=O)OCCC=C[C@H]3OC23C=CCN(C(C)(C)C)C(=O)[C@@H]13 (stereo not given in full) | -0.0539 and 0.0517 | 1.97 (inactive) and -0.0328 (inactive) | -1.28 (inactive) and -0.719 (inactive) | -7.96 (inactive) and -3.06 (inactive) | -0.317 (inactive) and 0.329 (inactive) | 1.01 (inactive) and -1.12 (inactive) | -0.57 (inactive) and -0.149 (inactive) | -0.672 (inactive) and -0.246 (inactive) | -0.896 and -0.817 | -0.157 and 0.517 |
| CO[C@@H]1C=CCC(=O)N2CCC[C@H]2C(=O)OC[C@H](C)C(=O)OC[C@H]1C | 0.445 | -0.774 (inactive) | -0.694 (inactive) | 0.634 (inactive) | -0.72 (inactive) | 0.134 (inactive) | 1.08 (inactive) | 0.858 (inactive) | 0.312 | 0.0595 |
| C=CCN(C(=O)C(c1cccs1)N(C(=O)/C=C\C(=O)O)c1c(Cl)cccc1CO)c1ccc(OC)cc1 (stereo not given) | 0.154 and -2.56 | -2.07 (inactive) and -1.37 (inactive) | 1.02 (inactive) and -0.0953 (inactive) | -5.76 (inactive) and -2.28 (inactive) | -0.18 (inactive) | -0.736 (inactive) and 0.0288 (inactive) | 0.976 (inactive) and 0.515 (inactive) | 1.11 (inactive) and 0.57 (inactive) | 0.509 and -0.0282 | 0.0264 and -0.0795 |
| C=C[C@@H](C)[C@@H](O)c1ccc(OCCO)cc1 | 0.162 and 0.223 | -3.96 (inactive) and -2.81 (inactive) | -0.435 (inactive) and 0.286 (inactive) | 0.0788 (inactive) and -1.03 (inactive) | 0.331 (inactive) and 0.838 (inactive) | 0.909 (inactive) and 1.21 (inactive) | 1.12 (inactive) and 0.982 (inactive) | 0.795 (inactive) and 1.13 (inactive) | -0.112 and 0.616 | 0.103 and -0.15 |
| C=CCN(C(=O)C1N(CCCCCCO)C(=O)C2C(C(=O)O)C3C=CC21O3)c1ccc(OC)cc1 (stereo not given) | 0.831 and 0.525 | -2.35 (inactive) and -2.45 (inactive) | 1.04 (inactive) and -0.294 (inactive) | -1.78 (inactive) and -2.48 (inactive) | -0.401 (inactive) | -1.53 (inactive) and -0.292 (inactive) | 1.15 (inactive) and 0.43 (inactive) | 1.16 (inactive) and 0.716 (inactive) | 1.37 and 0.372 | -0.0492 and 0.0972 |
